Measured values: the antibiotic and cytotoxicity screens of Wong et al. (2023)
The campaign covered roughly 39,000 compounds. About 3,300 (8.5%) were called active. Many of the other results were omitted from the sample, so actives are more common in it than they were.

What follows are compounds tested on HepG2 (assay: cytotoxicity call (relative viability < 0.9)). Settings: 10 µM.

Row | Compound | cytotoxicity call
1 | CCCNC(=O)N1C[C@@H](O)COC[C@H]2O[C@@H](CC(=O)NCCCN3CCOCC3)CC[C@@H]21 | inactive
2 | C[C@@H]1CN([C@H](C)CO)C(=O)c2cccc(NC(=O)Nc3ccc4c(c3)OCO4)c2O[C@@H]1CN(C)Cc1ccc(-c2ccccc2)cc1 | inactive
3 | O=C(N/N=C/c1ccc(B(O)O)cc1)c1ccccc1O | inactive
4 | COc1ccc(S(=O)(=O)N2C[C@@H](O)COC[C@H]3O[C@@H](CC(=O)N[C@@H]4CCN(Cc5ccccc5)C4)CC[C@@H]32)cc1 | inactive
5 | COc1cccc(NC(=O)N[C@@H]2CC[C@H](CC(=O)N3CCOCC3)O[C@@H]2CO)c1 | inactive
6 | CC(C)(C)c1csc(-c2ccc(-c3cccs3)s2)n1 | inactive
7 | CCOC(=O)Cn1cnc2ccccc2c1=O | inactive
8 | C[C@@H]1CN([C@H](C)CO)C(=O)CCCn2nncc2CO[C@@H]1CN(C)C(=O)Nc1ccc(N2CCN(C)CC2)cc1 | inactive
9 | C[C@H]1CN([C@@H](C)CO)C(=O)Cc2cc(NC(=O)Cc3cn(C)c4ccccc34)ccc2O[C@H]1CN(C)C(=O)Nc1ccc(C(F)(F)F)cc1 | inactive
10 | C[C@@H]1O[C@@H](Oc2c(-c3cc(O)c(O)c(O)c3)oc3cc(O)cc(O)c3c2=O)[C@H](O)[C@H](O)[C@H]1O | inactive
11 | Cc1ccc(S(=O)(=O)Nc2ccc3c(c2)C(=O)N([C@H](C)CO)C[C@@H](C)[C@H](CN(C)C(=O)Nc2ccc(F)cc2)OCCCC[C@@H](C)O3)cc1 | active
12 | Cn1c(=O)[nH]c(=O)c2c(=O)cc[nH]c21 | inactive
13 | Cc1noc(C)c1S(=O)(=O)N(C)C[C@H]1OCCCC[C@@H](C)Oc2ccc(N(C)C)cc2C(=O)N([C@H](C)CO)C[C@@H]1C | inactive
14 | CN1C(=O)c2cc(NC(=O)c3ccno3)ccc2OC[C@H]2O[C@@H](CC(=O)NC3Cc4ccccc4C3)CC[C@@H]21 | inactive
15 | C[C@@H]1CN([C@H](C)CO)C(=O)c2cc(NS(=O)(=O)c3ccc(F)cc3)ccc2O[C@H]1CN(C)Cc1ccc(Oc2ccccc2)cc1 | inactive
16 | C[C@H](CO)N1C[C@H](C)[C@H](CN(C)Cc2ccc3c(c2)OCO3)Oc2ccc(NC(=O)C3CC3)cc2C1=O | inactive
17 | C[C@H](CO)N1C[C@H](C)[C@H](CN(C)C(=O)Nc2ccc(C(F)(F)F)cc2)OCCCC[C@H](C)Oc2ccc(NS(=O)(=O)c3cccs3)cc2C1=O | active
18 | C[C@H]1CN([C@@H](C)CO)S(=O)(=O)c2ccc(C#CC3(O)CCCC3)cc2O[C@@H]1CN(C)C(=O)Cc1ccccc1 | inactive
19 | C[C@H]1CN([C@@H](C)CO)C(=O)c2cccc(NC(=O)C3CC3)c2O[C@H]1CN(C)Cc1ccc(Oc2ccccc2)cc1 | inactive
